This note sets out measurements from PubChem BioAssay (NCI).

Some test systems named below: NCI-H23 lung; NCI-H226 lung; NCI-H322M lung; HOP-62 NSCLC; NCI-H460 lung; HOP-92 NSCLC; NCI-H522 lung; A549/ATCC NSCLC; 786-0 renal; COLO 205 colon.
Common to all, as to assay: NCI-60 one-dose screen, 48 h (100 = growth as untreated, 0 = no growth, -100 = all killed)
What all share (conditions): 10 µM unless noted

Each structure is given as a SMILES string. About 83,000 compounds went through this panel and 20% of them were active in at least one assay; those are over-represented in the sample as a whole.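 Plates (96-well) were seeded with cells, treated with compound at one concentration, and incubated for 48 hours before percent growth was determined.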 A number with no mark means an inactive call. Active and inactive are the calls of the source. Rule for the calls: active = growth percent below 10; inactive = the rest.

In the case of `O=C1[C@@H]2Cc3c([nH]c4ccccc34)[C@@H](c3ccc(Cl)cc3)N2C(=O)CN1C1CCN(Cc2c(F)cccc2F)CC1`, the growth with NCI-H23 lung is 48.8%; in the assay on NCI-H226 lung it was 60.6%; with NCI-H322M lung, 66.2%; with HOP-62 NSCLC it was 54.1%; with NCI-H460 lung, 22.5%; in the assay on HOP-92 NSCLC, -0.363% (active). The growth with NCI-H522 lung is 36.7%; in the assay with A549/ATCC NSCLC it was 31.6%; in the assay on 786-0 renal it was 45.2%; in the assay on COLO 205 colon it was 7.17% (active).

With `Cc1ccc(C(=O)CSc2nnc(-c3ccc(-c4ccc(Cl)cc4)nc3C)o2)cc1`, the growth was 93% with NCI-H23 lung; 88.6% with NCI-H226 lung; 95.8% with NCI-H322M lung; 92.5% in the assay on HOP-62 NSCLC; 107% in the assay with NCI-H460 lung; 88% in the assay on HOP-92 NSCLC. For the same compound, the growth is 91.7% with NCI-H522 lung, 106% with A549/ATCC NSCLC, 104% in the assay on 786-0 renal and 117% with COLO 205 colon.

As for `CNC(=O)c1cc(N2CCc3cc(NC(=O)Nc4ccc(N5CCOCC5)c(C(F)(F)F)c4)ccc32)ccn1`, the growth with NCI-H23 lung was 18.7%; in the assay with NCI-H226 lung, 35.2%; in the assay with NCI-H322M lung, 56.2%; in the assay on HOP-62 NSCLC, 12.1%; in the assay with NCI-H460 lung, 9.77% (active); with HOP-92 NSCLC it was 14.1%. In addition, the growth with NCI-H522 lung is 45.8%; in the assay with A549/ATCC NSCLC, 43.7%; in the assay with 786-0 renal, 27.3%; in the assay on COLO 205 colon, 26.7%.

As for `c1ccc(-c2cn3c(-c4c[nH]c5ccccc45)csc3n2)cc1`, the growth was 57.8% in the assay with NCI-H23 lung; 80.4% in the assay on NCI-H226 lung; 85.4% in the assay with NCI-H322M lung; 91.3% in the assay on HOP-62 NSCLC; 60.8% in the assay on NCI-H460 lung; -1.71% (active) in the assay on HOP-92 NSCLC. Besides, the growth in the assay with NCI-H522 lung is 51%; in the assay with A549/ATCC NSCLC, 92%; with 786-0 renal, 99.5%; in the assay on COLO 205 colon it was 83.5%.

Regarding `CCOC(=O)C(=O)Nc1ccc2c(ccn2C(=O)c2cccc(F)c2)c1`, the growth in the assay on NCI-H23 lung was 95.8%; in the assay with NCI-H226 lung, 97.2%; in the assay on NCI-H322M lung it was 93.8%; with HOP-62 NSCLC, 95.9%; in the assay with NCI-H460 lung, 100%; in the assay on HOP-92 NSCLC it was 78.9%. Besides, the growth in the assay on NCI-H522 lung was 96.1%; in the assay on A549/ATCC NSCLC it was 102%; with 786-0 renal, 97.6%; with COLO 205 colon, 108%.

On to `O=S(=O)(NCCCNc1nccc(-c2[nH]c(-c3ccccc3)nc2-c2ccc(F)c(O)c2)n1)c1cccc2ccccc12`, for which the growth in the assay on NCI-H23 lung is 64.9%; in the assay with NCI-H226 lung, 68%; with NCI-H322M lung it was 98.2%; with HOP-62 NSCLC it was 76.8%; in the assay with NCI-H460 lung, 35.5%; with HOP-92 NSCLC it was 32.6%. The growth in the assay with NCI-H522 lung is 64%; with A549/ATCC NSCLC it was 52.4%; in the assay on 786-0 renal it was 59.8%; with COLO 205 colon, 111%.

For `CC1=C(C)C(=O)C(Nc2ccc3c(c2)OCO3)=C(Br)C1=O`, the growth in the assay on NCI-H23 lung is 90%; in the assay with NCI-H226 lung, 93%; in the assay on NCI-H322M lung, 96.5%; in the assay with HOP-62 NSCLC, 92.9%; in the assay on NCI-H460 lung it was 100%; in the assay on HOP-92 NSCLC it was -22.9% (active). Besides, the growth with NCI-H522 lung was 96.5%; in the assay with A549/ATCC NSCLC, 102%; in the assay with 786-0 renal it was 103%; with COLO 205 colon, 122%.

Consider `O=S(=O)(Oc1ccc(-c2cn3ccoc3n2)cc1)C1CCCCC1`, for which the growth was 102% in the assay with NCI-H23 lung; 86.7% in the assay with NCI-H226 lung; 101% with NCI-H322M lung; 105% in the assay on HOP-62 NSCLC; 100% in the assay on NCI-H460 lung; 99.9% with HOP-92 NSCLC. Moreover, the growth is 87.9% with NCI-H522 lung, 99.4% in the assay on A549/ATCC NSCLC, 100% with 786-0 renal and 103% in the assay on COLO 205 colon.

For the compound `O=S(=O)(NCCCNc1nccc(-c2[nH]c(-c3ccccc3)nc2-c2ccc(F)c(O)c2)n1)c1ccccc1`, the growth in the assay on NCI-H23 lung is 96.5%; with NCI-H226 lung, 99.4%; with NCI-H322M lung it was 117%; in the assay on HOP-62 NSCLC it was 120%; in the assay on NCI-H460 lung, 87.3%; with HOP-92 NSCLC, 105%. Further, the growth in the assay with NCI-H522 lung is 91.2%; in the assay with A549/ATCC NSCLC, 98.3%; in the assay on 786-0 renal, 113%; with COLO 205 colon, 95.5%.

As to `O=C(CCCCCCNC(=O)C(O)(O)C(F)(F)F)Nc1nc2ccccc2s1`, the growth is 3.62% (active) in the assay on NCI-H23 lung; 25.4% with NCI-H226 lung; 8.24% (active) with NCI-H322M lung; 0.982% (active) in the assay with HOP-62 NSCLC; 8.87% (active) in the assay with NCI-H460 lung; -5.22% (active) with HOP-92 NSCLC. The growth with NCI-H522 lung was -35.8% (active); with A549/ATCC NSCLC, 4.79% (active); in the assay on 786-0 renal, 20.3%; in the assay with COLO 205 colon it was -68.5% (active).

With `C#CCOc1ccc(-c2csc(NC(=O)C=C)n2)cc1NS(=O)(=O)c1cccc2c(N(C)C)cccc12`, the growth in the assay with NCI-H23 lung is 56.4%; with NCI-H226 lung, 33.1%; in the assay with NCI-H322M lung, 87.6%; with HOP-62 NSCLC, 93.2%; with NCI-H460 lung, 81.2%; in the assay with HOP-92 NSCLC, 0.234% (active). Further, the growth was 29.9% in the assay with NCI-H522 lung, 65.4% with A549/ATCC NSCLC, 8.71% (active) with 786-0 renal and 67.6% in the assay on COLO 205 colon.

In the case of `CN1CCN(c2ccc(Nc3nc(NCCNS(=O)(=O)c4ccc(Cl)cc4)c4sccc4n3)cc2)CC1`, the growth was 96% in the assay on NCI-H23 lung; 105% in the assay with NCI-H226 lung; 99.4% in the assay with NCI-H322M lung; 104% in the assay on HOP-62 NSCLC; 98.8% with NCI-H460 lung; 49.4% with HOP-92 NSCLC. Also, the growth with NCI-H522 lung was 106%; with A549/ATCC NSCLC, 92.7%; in the assay on 786-0 renal it was 75.8%; in the assay with COLO 205 colon, 99.7%.

`CC1(C)C=Cc2cc(/C(N)=N/C(N)=N/c3nc4ccccc4s3)ccc2O1`: the growth was 58.3% with NCI-H23 lung; 5.64% (active) in the assay on NCI-H226 lung; 93.8% in the assay on NCI-H322M lung; 5.82% (active) with HOP-62 NSCLC; 52.3% with NCI-H460 lung; 94.2% with HOP-92 NSCLC. Moreover, the growth is 91.2% in the assay with NCI-H522 lung, 67% in the assay with A549/ATCC NSCLC, 113% in the assay on 786-0 renal and 102% in the assay with COLO 205 colon.
